# In PMC7862700, “An all-to-all approach to the identification of sequence-specific readers for epigenetic DNA modifications on cytosine”:
# What was measured:
# Assay in all cases: DAPPL (digital affinity profiling via proximity ligation, sequencing); 10 mM Tris-HCl pH 7.5, 50 mM NaCl, 1 mM DTT, 4% glycerol, room temperature, 30 min; GST-TFs on glutathione beads, 16-mer random dsDNA library, 0.1% formaldehyde crosslink after washing; high values mean tight binding
# FLI1 = biological target: T1, FLI1 (Homo sapiens, UniProt Q01543 1-452); details: protein: recombinant; tags: N-terminal GST; dsDNA, one strand shown
# T1 sequence: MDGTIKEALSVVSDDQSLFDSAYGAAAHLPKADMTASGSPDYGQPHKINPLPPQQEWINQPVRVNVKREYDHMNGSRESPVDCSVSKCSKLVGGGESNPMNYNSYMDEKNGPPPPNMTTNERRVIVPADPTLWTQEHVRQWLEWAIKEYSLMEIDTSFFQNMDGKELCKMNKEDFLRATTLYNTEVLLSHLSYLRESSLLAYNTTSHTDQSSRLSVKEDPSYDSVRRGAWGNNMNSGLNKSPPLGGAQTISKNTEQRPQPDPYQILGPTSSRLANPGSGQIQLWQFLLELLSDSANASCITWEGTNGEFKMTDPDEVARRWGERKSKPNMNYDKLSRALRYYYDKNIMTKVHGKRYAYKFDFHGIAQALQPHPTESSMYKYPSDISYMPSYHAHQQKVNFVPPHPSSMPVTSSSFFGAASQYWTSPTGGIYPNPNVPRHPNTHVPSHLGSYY
# In short: (§1)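 A tag-only sample was pooled with DNA-barcoded human transcription factors that had been expressed in yeast as GST fusions and captured on glutathione beads. The pools were incubated for 30 min at room temperature with 200 nmole of a random double-stranded 16-mer DNA library in Tris/NaCl/DTT/glycerol buffer, then washed, crosslinked with 0.1% formaldehyde, proximity-ligated (BsaI/T4 ligase, 1 h, 37 °C), PCR-amplified and sequenced on an Illumina NextSeq500. Binding signal is each hexamer's read frequency for a factor divided by its frequency for the tag-only sample.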
# ELK1 = biological target: T2, ELK1 (Homo sapiens, UniProt P19419 1-428); details: protein: recombinant; tags: N-terminal GST; dsDNA, one strand shown
# T2 sequence: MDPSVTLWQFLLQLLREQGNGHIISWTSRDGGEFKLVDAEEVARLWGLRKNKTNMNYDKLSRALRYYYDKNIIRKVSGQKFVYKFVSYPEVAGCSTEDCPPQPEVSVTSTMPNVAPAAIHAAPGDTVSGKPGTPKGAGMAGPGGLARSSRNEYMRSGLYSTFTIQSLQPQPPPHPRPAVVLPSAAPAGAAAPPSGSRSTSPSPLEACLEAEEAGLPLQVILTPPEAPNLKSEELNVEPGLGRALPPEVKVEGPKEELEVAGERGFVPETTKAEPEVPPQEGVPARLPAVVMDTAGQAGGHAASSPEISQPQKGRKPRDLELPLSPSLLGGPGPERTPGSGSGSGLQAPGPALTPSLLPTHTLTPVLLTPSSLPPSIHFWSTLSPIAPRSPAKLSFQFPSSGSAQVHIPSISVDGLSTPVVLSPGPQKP
# In short: as §1
# GABPA = biological target: T3, GABPA (Homo sapiens, UniProt Q06546 1-454); details: protein: recombinant; tags: N-terminal GST; dsDNA, one strand shown
# T3 sequence: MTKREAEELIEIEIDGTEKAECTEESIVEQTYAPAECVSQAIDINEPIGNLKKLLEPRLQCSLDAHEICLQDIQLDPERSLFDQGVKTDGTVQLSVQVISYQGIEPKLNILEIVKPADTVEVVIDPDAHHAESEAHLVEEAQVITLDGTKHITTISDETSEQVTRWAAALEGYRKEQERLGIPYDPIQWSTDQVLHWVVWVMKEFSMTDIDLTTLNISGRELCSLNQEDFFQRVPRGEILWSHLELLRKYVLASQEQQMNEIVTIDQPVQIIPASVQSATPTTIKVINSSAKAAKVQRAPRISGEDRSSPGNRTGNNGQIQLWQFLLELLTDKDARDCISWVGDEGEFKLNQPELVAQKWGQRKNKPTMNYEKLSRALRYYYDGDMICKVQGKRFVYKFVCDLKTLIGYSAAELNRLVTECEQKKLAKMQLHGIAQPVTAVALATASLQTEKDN
# In short: as §1
# ERG = biological target: T4, ERG (Homo sapiens, UniProt P11308 1-479); details: protein: recombinant; tags: N-terminal GST; dsDNA, one strand shown
# T4 sequence: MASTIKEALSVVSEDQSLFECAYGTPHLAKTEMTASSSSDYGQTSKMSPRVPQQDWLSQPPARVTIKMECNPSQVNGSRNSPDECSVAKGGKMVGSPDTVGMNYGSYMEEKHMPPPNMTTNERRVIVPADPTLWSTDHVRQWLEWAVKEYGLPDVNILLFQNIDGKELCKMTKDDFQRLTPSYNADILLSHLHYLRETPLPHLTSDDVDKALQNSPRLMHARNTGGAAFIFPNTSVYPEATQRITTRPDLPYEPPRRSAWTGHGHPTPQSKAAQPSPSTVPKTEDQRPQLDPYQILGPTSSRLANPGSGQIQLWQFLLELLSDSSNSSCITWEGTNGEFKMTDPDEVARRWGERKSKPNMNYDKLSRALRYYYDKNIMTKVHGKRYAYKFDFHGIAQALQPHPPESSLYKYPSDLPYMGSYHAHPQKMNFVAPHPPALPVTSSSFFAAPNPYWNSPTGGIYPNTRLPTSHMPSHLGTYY
# In short: as §1
# ELF1 = ELF1 (Homo sapiens, UniProt P32519 1-619); details: protein: recombinant; tags: N-terminal GST; dsDNA, one strand shown
# In short: as §1
# EHF = biological target: T5, EHF (Homo sapiens, UniProt Q9NZC4 1-300); details: protein: recombinant; tags: N-terminal GST; dsDNA, one strand shown
# T5 sequence: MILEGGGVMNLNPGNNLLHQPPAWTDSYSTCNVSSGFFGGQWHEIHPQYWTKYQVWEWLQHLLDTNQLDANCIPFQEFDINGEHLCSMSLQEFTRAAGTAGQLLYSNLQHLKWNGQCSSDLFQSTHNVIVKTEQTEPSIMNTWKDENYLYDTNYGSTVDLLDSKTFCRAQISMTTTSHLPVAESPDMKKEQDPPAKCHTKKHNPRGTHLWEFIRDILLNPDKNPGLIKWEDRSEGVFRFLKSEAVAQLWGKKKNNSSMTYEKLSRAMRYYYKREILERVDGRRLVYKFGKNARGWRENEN
# In short: as §1
# SPI1 = SPI1 (Homo sapiens, UniProt P17947 1-270); details: protein: recombinant; tags: N-terminal GST; dsDNA, one strand shown
# In short: as §1
# SPIB = SPIB (Homo sapiens, UniProt Q01892 1-262); details: protein: recombinant; tags: N-terminal GST; dsDNA, one strand shown
# In short: as §1
# ELK3 = biological target: T6, ELK3 (Homo sapiens, UniProt P41970 1-407); details: protein: recombinant; tags: N-terminal GST; dsDNA, one strand shown
# T6 sequence: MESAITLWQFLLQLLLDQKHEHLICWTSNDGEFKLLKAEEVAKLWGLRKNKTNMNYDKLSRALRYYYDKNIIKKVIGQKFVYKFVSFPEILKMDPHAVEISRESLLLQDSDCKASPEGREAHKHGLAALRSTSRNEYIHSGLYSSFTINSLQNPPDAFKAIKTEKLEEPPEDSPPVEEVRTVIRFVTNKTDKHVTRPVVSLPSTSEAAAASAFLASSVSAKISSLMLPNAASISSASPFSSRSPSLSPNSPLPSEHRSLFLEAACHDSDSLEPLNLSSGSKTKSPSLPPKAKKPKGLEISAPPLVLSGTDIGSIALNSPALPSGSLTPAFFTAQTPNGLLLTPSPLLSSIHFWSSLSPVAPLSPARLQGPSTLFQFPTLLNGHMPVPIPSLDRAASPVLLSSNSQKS
# In short: as §1
# FEV = biological target: T7, FEV (Homo sapiens, UniProt Q99581 1-238); details: protein: recombinant; tags: N-terminal GST; dsDNA, one strand shown
# T7 sequence: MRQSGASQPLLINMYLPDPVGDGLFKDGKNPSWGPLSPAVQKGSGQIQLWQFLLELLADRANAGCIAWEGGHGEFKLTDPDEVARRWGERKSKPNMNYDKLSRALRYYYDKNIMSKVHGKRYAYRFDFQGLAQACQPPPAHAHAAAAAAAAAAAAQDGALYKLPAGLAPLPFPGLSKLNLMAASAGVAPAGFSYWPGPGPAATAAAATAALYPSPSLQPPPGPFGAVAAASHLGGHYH
# In short: as §1
# ETV5 = ETV5 (Homo sapiens, UniProt P41161 1-510); details: protein: recombinant; tags: N-terminal GST; dsDNA, one strand shown
# In short: as §1
# HSF1 = HSF1 (Homo sapiens, UniProt Q00613 1-529); details: protein: recombinant; tags: N-terminal GST; chain copies: 3; dsDNA, one strand shown
# In short: as §1
# SPIC = biological target: T8, SPIC (Homo sapiens, UniProt Q8N5J4 1-248); details: protein: recombinant; tags: N-terminal GST; dsDNA, one strand shown
# T8 sequence: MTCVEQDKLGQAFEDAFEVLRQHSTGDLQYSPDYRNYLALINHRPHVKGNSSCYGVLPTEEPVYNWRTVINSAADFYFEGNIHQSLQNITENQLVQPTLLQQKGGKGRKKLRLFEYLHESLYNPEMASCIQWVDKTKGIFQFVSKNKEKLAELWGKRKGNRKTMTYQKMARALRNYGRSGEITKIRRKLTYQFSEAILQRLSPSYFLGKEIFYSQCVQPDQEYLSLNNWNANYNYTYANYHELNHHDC
# In short: as §1
# ELF4 = ELF4 (Homo sapiens, UniProt Q99607 1-663); details: protein: recombinant; tags: N-terminal GST; dsDNA, one strand shown
# In short: as §1
# ELK4 = biological target: T9, ELK4 (Homo sapiens, UniProt P28324-2 1-405); details: protein: recombinant; tags: N-terminal GST; dsDNA, one strand shown
# T9 sequence: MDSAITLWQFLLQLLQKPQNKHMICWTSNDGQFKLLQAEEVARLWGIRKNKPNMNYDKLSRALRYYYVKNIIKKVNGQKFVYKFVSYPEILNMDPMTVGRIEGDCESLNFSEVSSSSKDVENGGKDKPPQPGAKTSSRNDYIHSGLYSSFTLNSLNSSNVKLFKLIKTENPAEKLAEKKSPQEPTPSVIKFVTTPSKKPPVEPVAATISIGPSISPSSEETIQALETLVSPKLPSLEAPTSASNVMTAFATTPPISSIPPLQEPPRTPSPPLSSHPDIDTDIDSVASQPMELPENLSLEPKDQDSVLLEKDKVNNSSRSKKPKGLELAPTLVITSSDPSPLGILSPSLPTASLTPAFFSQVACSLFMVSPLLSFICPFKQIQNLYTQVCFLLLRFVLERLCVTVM
# In short: as §1
# ETV2 = biological target: T10, ETV2 (Homo sapiens, UniProt O00321 1-342); details: protein: recombinant; tags: N-terminal GST; dsDNA, one strand shown
# T10 sequence: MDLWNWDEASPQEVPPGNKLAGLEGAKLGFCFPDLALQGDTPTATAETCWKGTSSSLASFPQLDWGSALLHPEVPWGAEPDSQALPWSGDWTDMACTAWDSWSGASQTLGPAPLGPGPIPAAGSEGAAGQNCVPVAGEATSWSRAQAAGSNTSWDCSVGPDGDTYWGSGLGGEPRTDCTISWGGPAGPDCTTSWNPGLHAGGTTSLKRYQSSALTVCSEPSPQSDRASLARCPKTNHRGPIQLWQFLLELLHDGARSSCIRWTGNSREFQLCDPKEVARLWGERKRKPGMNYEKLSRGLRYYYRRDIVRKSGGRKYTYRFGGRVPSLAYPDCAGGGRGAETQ
# In short: as §1
# ELF3 = biological target: T11, ELF3 (Homo sapiens, UniProt P78545 1-371); details: protein: recombinant; tags: N-terminal GST; dsDNA, one strand shown
# T11 sequence: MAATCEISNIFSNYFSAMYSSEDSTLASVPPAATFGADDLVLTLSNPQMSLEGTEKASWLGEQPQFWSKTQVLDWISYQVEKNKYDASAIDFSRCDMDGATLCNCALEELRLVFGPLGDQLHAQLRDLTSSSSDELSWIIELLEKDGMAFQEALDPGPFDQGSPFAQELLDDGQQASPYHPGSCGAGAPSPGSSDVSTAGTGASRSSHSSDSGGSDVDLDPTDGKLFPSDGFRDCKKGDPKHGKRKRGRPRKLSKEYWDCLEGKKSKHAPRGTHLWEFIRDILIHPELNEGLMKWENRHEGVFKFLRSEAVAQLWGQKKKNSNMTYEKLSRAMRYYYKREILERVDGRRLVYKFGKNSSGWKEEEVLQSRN
# In short: as §1
# CRX = CRX (Homo sapiens, UniProt O43186 1-299); details: protein: recombinant; tags: N-terminal GST; dsDNA, one strand shown
# In short: as §1
# ETV1 = ETV1 (Homo sapiens, UniProt P50549 1-477); details: protein: recombinant; tags: N-terminal GST; dsDNA, one strand shown
# In short: as §1
# ELF4, sequence (Q99607 whole entry): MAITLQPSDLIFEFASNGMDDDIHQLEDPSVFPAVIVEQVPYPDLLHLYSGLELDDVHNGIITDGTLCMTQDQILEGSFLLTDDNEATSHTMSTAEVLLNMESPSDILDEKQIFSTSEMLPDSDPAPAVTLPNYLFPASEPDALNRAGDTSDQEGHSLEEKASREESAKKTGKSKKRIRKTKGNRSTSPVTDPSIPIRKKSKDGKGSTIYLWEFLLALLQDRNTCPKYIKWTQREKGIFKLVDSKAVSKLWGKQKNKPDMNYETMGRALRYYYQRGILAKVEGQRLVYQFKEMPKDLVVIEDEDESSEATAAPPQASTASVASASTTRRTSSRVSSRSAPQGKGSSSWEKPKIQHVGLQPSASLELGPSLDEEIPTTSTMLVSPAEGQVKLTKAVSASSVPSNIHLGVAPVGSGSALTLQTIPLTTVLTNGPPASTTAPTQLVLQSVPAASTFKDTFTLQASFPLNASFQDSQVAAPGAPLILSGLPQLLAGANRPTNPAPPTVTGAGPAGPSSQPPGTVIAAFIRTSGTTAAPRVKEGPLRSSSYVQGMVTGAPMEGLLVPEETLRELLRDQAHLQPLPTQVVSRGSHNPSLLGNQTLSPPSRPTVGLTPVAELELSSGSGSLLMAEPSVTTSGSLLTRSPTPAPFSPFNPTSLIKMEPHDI
# ELF1, sequence (P32519 whole entry): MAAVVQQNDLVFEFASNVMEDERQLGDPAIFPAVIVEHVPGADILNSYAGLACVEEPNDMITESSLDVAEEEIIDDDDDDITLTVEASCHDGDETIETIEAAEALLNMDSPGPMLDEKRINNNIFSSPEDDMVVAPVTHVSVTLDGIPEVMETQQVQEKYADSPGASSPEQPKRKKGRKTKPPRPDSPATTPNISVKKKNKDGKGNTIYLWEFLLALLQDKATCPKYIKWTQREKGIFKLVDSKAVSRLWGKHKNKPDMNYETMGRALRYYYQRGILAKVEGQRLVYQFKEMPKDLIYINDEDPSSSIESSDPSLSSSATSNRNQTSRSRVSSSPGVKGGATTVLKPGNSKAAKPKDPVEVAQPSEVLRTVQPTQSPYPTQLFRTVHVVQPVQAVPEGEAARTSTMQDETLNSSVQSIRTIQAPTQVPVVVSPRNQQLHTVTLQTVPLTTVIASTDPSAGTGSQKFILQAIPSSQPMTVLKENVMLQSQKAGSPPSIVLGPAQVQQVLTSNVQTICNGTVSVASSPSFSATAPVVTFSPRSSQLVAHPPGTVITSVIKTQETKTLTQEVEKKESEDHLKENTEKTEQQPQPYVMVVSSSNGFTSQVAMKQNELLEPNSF
# SPIB, sequence (Q01892 whole entry): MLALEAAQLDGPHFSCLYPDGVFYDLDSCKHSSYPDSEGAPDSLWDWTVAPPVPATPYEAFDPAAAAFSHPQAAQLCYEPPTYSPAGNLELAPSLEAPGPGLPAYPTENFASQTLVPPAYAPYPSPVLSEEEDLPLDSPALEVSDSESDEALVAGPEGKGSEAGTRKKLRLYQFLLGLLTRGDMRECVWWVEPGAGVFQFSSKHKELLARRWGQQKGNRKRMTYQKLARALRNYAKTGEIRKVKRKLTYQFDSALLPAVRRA
# ETV1, sequence (P50549 whole entry): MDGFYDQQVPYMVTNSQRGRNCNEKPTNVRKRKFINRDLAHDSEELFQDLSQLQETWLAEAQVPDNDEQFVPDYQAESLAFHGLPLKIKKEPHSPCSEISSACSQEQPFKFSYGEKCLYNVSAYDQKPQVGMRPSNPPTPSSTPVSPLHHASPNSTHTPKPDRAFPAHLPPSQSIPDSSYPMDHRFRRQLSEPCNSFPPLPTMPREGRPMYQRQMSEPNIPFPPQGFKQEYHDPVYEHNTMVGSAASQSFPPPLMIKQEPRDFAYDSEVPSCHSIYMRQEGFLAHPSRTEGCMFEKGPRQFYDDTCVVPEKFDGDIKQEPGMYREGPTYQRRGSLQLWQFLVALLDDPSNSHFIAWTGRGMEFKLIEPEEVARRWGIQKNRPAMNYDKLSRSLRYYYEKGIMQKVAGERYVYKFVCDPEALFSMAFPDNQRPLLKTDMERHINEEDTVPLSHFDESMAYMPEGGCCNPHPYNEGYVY
# ETV5, sequence (P41161 whole entry): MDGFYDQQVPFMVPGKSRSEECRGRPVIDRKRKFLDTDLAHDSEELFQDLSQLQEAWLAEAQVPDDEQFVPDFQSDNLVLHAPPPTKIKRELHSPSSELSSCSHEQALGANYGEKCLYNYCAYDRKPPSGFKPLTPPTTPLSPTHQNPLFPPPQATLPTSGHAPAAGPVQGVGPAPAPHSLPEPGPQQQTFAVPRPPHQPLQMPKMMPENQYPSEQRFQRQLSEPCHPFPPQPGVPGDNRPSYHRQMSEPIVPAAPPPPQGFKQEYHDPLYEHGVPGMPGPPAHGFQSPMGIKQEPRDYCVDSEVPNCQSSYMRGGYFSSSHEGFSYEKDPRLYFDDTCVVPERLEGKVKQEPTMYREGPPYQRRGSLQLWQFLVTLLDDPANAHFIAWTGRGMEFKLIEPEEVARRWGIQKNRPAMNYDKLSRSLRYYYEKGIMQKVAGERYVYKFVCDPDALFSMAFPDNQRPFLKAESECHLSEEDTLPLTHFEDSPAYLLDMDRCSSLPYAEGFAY
# HSF1, sequence (Q00613 whole entry): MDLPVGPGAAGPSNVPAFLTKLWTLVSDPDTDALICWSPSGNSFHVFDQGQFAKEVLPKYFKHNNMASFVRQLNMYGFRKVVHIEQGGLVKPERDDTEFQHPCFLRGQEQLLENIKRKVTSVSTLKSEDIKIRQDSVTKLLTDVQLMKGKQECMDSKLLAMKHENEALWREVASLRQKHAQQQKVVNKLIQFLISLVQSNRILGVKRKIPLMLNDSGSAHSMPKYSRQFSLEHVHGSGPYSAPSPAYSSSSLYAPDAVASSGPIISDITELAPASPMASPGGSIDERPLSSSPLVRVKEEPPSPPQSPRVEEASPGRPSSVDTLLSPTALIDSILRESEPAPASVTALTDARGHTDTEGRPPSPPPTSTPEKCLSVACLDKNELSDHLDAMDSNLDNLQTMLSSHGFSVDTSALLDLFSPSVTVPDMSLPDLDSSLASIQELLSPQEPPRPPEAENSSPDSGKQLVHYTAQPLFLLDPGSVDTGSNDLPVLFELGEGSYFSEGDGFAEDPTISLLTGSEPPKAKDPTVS
# CRX, sequence (O43186 whole entry): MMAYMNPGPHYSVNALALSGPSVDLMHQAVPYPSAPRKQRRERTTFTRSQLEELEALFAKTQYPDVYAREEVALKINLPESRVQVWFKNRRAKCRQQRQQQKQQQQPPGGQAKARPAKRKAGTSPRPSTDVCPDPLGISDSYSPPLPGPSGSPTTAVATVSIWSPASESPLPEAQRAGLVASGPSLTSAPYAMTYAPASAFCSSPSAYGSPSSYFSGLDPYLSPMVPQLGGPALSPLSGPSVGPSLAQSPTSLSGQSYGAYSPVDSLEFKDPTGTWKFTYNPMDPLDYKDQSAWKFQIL
sequence,measurement,setting,value
TATAAC,binding signal,FLI1,"1.22 fold enrichment (6-mer frequency, TF over GST control)"
same,binding signal,ELK1,"1.21 fold enrichment (6-mer frequency, TF over GST control)"
same,binding signal,GABPA,"1.2 fold enrichment (6-mer frequency, TF over GST control)"
same,binding signal,ERG,"1.28 fold enrichment (6-mer frequency, TF over GST control)"
same,binding signal,ELF1,"1.29 fold enrichment (6-mer frequency, TF over GST control)"
same,binding signal,EHF,"1.15 fold enrichment (6-mer frequency, TF over GST control)"
same,binding signal,SPI1,"1.12 fold enrichment (6-mer frequency, TF over GST control)"
same,binding signal,SPIB,"1.39 fold enrichment (6-mer frequency, TF over GST control)"
same,binding signal,ELK3,"1.18 fold enrichment (6-mer frequency, TF over GST control)"
same,binding signal,FEV,"1.26 fold enrichment (6-mer frequency, TF over GST control)"
same,binding signal,ETV5,"1.2 fold enrichment (6-mer frequency, TF over GST control)"
same,binding signal,HSF1,"1.15 fold enrichment (6-mer frequency, TF over GST control)"
same,binding signal,SPIC,"1.2 fold enrichment (6-mer frequency, TF over GST control)"
same,binding signal,ELF4,"1.2 fold enrichment (6-mer frequency, TF over GST control)"
same,binding signal,ELK4,"1.17 fold enrichment (6-mer frequency, TF over GST control)"
same,binding signal,ETV2,"1.1 fold enrichment (6-mer frequency, TF over GST control)"
same,binding signal,ELF3,"1.25 fold enrichment (6-mer frequency, TF over GST control)"
same,binding signal,CRX,"1.43 fold enrichment (6-mer frequency, TF over GST control)"
same,binding signal,ETV1,"1.25 fold enrichment (6-mer frequency, TF over GST control)"
